The record followed here is PubChem BioAssay AID624351 (Southern Research Specialized Biocontainment Screening …, 2012).

Hit rate of the full screen: of about 2,400 compounds, about 1,400 (58%) were called active. The set was probably picked from earlier hits. Some of the results follow. Unmarked numbers belong to inactive results.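 The calls were made as follows: active = inhibition of 30% or more at any tested dose; inconclusive = primary hits over the limit that were never retested; inactive = the rest.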

This assay in a line: ADP Hunter readout inhibition without MgcRacGAP – biochemical, coupled enzyme counter-screen, artefact control for MgcRacGAP inhibitor project, dose response (AID 624351).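 Also: signal is the ADP detection kit reading of free GDP without any GAP enzyme.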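 As to inhibition: 0% = median positive control wells and 100% = median negative control wells.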 Conditions: fluorescence, no MgcRacGAP; series mostly up to 80 µM; inhibition: at the top concentration. A general note: The purpose of a counterscreen is to sort out artefacts and off-target activity.
As usually defined, the IC50 is the midpoint of a concentration-inhibition curve. On to `COc1ccc(Oc2c(-c3ccc(O)cc3O)n[nH]c2C)cc1`, for which the IC50 is 49.1 µM (active).

On to `COc1cc(/C=c2\sc3n(c2=O)CCCN=3)ccc1O`, for which the IC50 was 17.7 µM (active).

As to `Nc1ccc2[nH]c(=S)[nH]c2c1`, the IC50 was 21 µM (active).

Usually inhibition stands for the change of the read-out against control, counted positive when it falls. Regarding `O=C(CN1CCN(C/C=C/c2ccccc2)CC1)Nc1ccccc1C(=O)NC1CC1`, the “inhibition” value is 13.6%.

For the compound `Oc1ccc(/C=N/Nc2ccc(C(F)(F)F)cn2)cc1`, the IC50 was 29.7 µM (active).

On to `O=C(Cc1coc2cc(O)ccc12)NNC(=O)c1ccc(Br)s1`, for which the concentration for half-maximal inhibition (IC50) was 35.2 µM (active).

As to `COc1cc(/C=N/NC(=O)c2cccc(NC(=O)c3ccccc3C)c2)ccc1O`, the IC50 was 34.4 µM (active).

Consider `COc1ccc(N2C(=O)/C(=C/N(C)C)NC2=S)cc1`, for which the IC50 is 77.5 µM (active).

With `COc1cc(/C=N/NC(=O)CCc2n[nH]c(=O)[nH]c2=O)ccc1O`, the IC50 is 35.4 µM (active).

Turning to `COc1ccc(NCC(O)Cn2c(C)c(C)c3ccccc32)cc1` (centres undefined), the concentration for half-maximal inhibition (IC50) was 66.8 µM (active).

On to `O=C(O)CCN1C(=O)/C(=C/c2ccc(-c3nc4ccccc4s3)o2)SC1=S`, for which the “inhibition” value was -0.68%.

Regarding `COc1cc(C=c2c3ccccc3n3c2cc(-c2ccccc2)[n+]3C)cc(OC)c1OC`, the “inhibition” value is 2.94%.

As for `COc1ccc(Br)cc1CN1CCC(N2CCCC2)CC1`, the “inhibition” value was 23.7%.

As for `COc1cc(-c2ncc3ccccn23)cc(OC)c1OC`, the “inhibition” value is 23.4%.

As for `O=C(O)c1ccc2c(c1)C(=O)/C(=C\c1ccco1)C2=O`, the “inhibition” value is -0.18%.

`Cc1ccc(-c2csc3n[nH]c(=S)n23)cc1`: the IC50 is 61.8 µM (active).

On to `CN(C)CCC(=O)N1C/C(=C/c2ccccc2)C(=O)/C(=C\c2ccccc2)C1`, for which the “inhibition” value was 5.48%.

For the compound `COc1cc(/C=N/NC(=S)Nc2cccc(C(=O)O)c2)ccc1O`, the IC50 was 46.3 µM (active).

Regarding `CN1C=CC=C/C1=C(\C#N)c1nc2ccccc2[nH]1`, the IC50 is 52.5 µM (active).

As to `COc1cc(/C=C/C(=O)OCC(=O)Nc2ccc3c(c2)OCCO3)ccc1O`, the IC50 is 29.2 µM (active).

Turning to `Brc1ccc(OCCCN2CCOCC2)cc1`, the “inhibition” value was 17.2%.

For the compound `CCn1c(=O)c2c3c(sc2n2c(=S)[nH]nc12)CCC3`, the IC50 is 25 µM (active).

Regarding `Nc1ccc2nc(C3CCCCC3)[nH]c2c1`, the IC50 was 71.9 µM (active).

Consider `CCCCN(CCCC)CCNC(=O)CSCc1ccc(C)cc1`, for which the “inhibition” value is 19.8%.

On to `COc1ccc(NC2CCCN(C(=O)c3cccc(N(C)C)c3)C2)cc1` (centres undefined), for which the IC50 is 74.8 µM (active).

For `C/C=C/c1ccc(OCCCCN2CCN(CC)CC2)c(OC)c1`, the “inhibition” value was 15.9%.

As for `CCOc1cc(/C=C(\C#N)C(=O)NCC2CCCO2)ccc1O` (centres undefined), the IC50 was 49.7 µM (active).

For the compound `COc1ccc(Br)cc1CN(C)CC(=O)NCCc1ccccc1`, the “inhibition” value is 19.1%.

On to `COc1cc(/C=N/NC(=O)CCNC(=O)c2ccccc2Cl)ccc1O`, for which the IC50 was 32.2 µM (active).

`COc1ccc(C2NC(=O)C(C#N)=C(S)N2c2ccc(C)cc2)cc1OC` (centres undefined): the “inhibition” value is 3.19%.

As to `CCCN(CCO)CCCc1ccccc1`, the “inhibition” value was 16.2%.

Turning to `O=C(CNCc1ccco1)Nc1ccc(Oc2ccccc2)cc1`, the “inhibition” value is 17.1%.

Turning to `COc1cc(/C=N/N(C)c2ccccc2)ccc1O`, the IC50 is 17.3 µM (active).
